Compound activity as filed in PubChem BioAssay.
Most compounds without a hit are left out; they make up all but 4.8% or so of the library.
PfHsp90 set2 – inhibits growth of yeast expressing Plasmodium falciparum Hsp90. S. cerevisiae expressing PfHsp90, BacTiter-Glo ATP, 48 h; yeast lacking PDR1 and PDR3 efflux regulators. inhibition, % at 9.4 µM. actives 0.32% (n = 310,000). AID 504621;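 active means every replicate shows inhibition above about 80%, whatever the replicate mean, limit read from the data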
tim10-1 inh – growth inhibitors of tim10-1 mutant yeast; S. cerevisiae tim10-1 ts strain growth, BacTiter-Glo, 24 h; inhibition, % at 20 µM; actives 2.2% (n = 330,000); AID 463190;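 active means inhibition of at least 40%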;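 further: mutant grown at 25 °C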
NALP1 inh – inhibitors of NALP1 inflammasome in yeast. S. cerevisiae NALP1/ASC/caspase-1 growth, X-gal OD620, 72 h. inhibition, % at 10 µM. actives 0.61% (n = 280,000). AID 2071; in the data active means inhibition mostly above about 24%, no sharp cut-off; inactive means mostly below about 32%
SKKanGAS inh – blocks kanamycin growth of S. pyogenes SKKanGAS strain; BacTiter-Glo, 6 h; inhibition, % at 7.5 µM; actives 1.3% (n = 300,000); AID 1662;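 active means mean replicate score, as percent of positive control median, at least 50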;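 further: strain carries kanamycin resistance gene driven by streptokinase promoter and grows in 40 µg/ml kanamycin; loss of luminescence reflects streptokinase promoter inhibition or plain growth inhibition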
tim23-1 inh – inhibits growth of tim23-1 mutant yeast; S. cerevisiae tim23-1 growth, BacTiter-Glo luminescence, 24 h; inhibition, % at 20 µM; actives 1.3% (n = 330,000);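 active means growth inhibition of the mutant yeast at or above 50%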;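 further: temperature-sensitive mutant grown at 25 °C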
TIM10 inh – TIM10 yeast growth inhibition; actives 1.4% (n = 330,000); inhibition, % at 10 µM; AID 463195; S. cerevisiae TIM10 strain growth, BacTiter-Glo luminescence, 24 h;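 active means inhibition of 40% or more at the single tested concentration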;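 further: wild-type TIM10 isogenic control strain grown at permissive 25 °C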
tim10 confirm – TIM10 yeast growth inhibition, confirmed. shares compounds with TIM10 inh. S. cerevisiae tim10 strain growth, BacTiter-Glo luminescence, 24 h. actives 63% (n = 4,600). inhibition, % at 10 µM. AID 463215;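 active means inhibition of yeast growth at or above a set limit in either of two replicates at 10 µM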; further: this counterscreen used the strain with wild-type TIM10
Of the large screens only hits and unclear results are named; the others gave an inactive call (follow-up assays come after a bar, where shown).

Cc1csc(CNC(=O)CC2C(=O)NCCN2Cc2ccc(F)cc2Cl)n1 (stereo unspecified)	none
O=[N+]([O-])c1ccc(N/N=C\c2cccn2-c2ccccc2)nc1	TIM10 inh 43.3 | tim10 confirm inactive
COC(=O)[C@@H](NC(=O)NCCC1=CCCCC1)C(C)C	TIM10 inh 49 | tim10 confirm inactive
Clc1ccc2[nH]cc(-c3nnnn3-c3ccccc3)c2c1	TIM10 inh 41.7 (no result: PfHsp90 set2) | tim10 confirm inactive
C=CCC[C@H](Cc1ccc(F)cc1)C(=O)OC[C@H](Cc1c[nH]c2ccccc12)NC(=O)[C@@H](CC=C)CC(=O)N(CCO)Cc1ccccc1	none (no result: NALP1 inh, SKKanGAS inh)
Cc1ccccc1C(=O)N/N=C/c1cccc2ccccc12	none
Cc1cccc(NCC(=O)N/N=C/c2cccc(Br)c2)c1	none
CC(=O)c1cccc(NC(=O)/C=C/c2ccc(S(=O)(=O)N3CCOCC3)cc2)c1	none (no result: NALP1 inh, SKKanGAS inh)
CC(=O)OC1[C@H](Oc2c(O)c(C)c3c4c2[C@@H](C)CC[C@@H]4[C@@H](C)C[C@@H]3C=C(C)C)OC[C@@H](O)[C@@H]1O (stereo partly specified)	none (no result: NALP1 inh, SKKanGAS inh)
Cc1cc(NC(=S)NC(=O)C2CC2)ccc1Br	TIM10 inh 41.1 (no result: PfHsp90 set2) | tim10 confirm 41.8
c1ccc(-c2nc3cnccn3c2Nc2ccc3c(c2)OCCO3)cc1	TIM10 inh 44.1 | tim10 confirm inactive
Cn1cccc1CC(=O)N/N=C/C=C/c1ccco1	none
Cc1ccc(NC(=O)C2CCCN(S(=O)(=O)c3c(C)noc3C)C2)c(Br)c1 (stereo unspecified)	none
CCOc1cc(C(=O)OCC(=O)Nc2ccc(Cl)cn2)ccc1OCC(=O)N1CCOCC1	none
O=C(CC(O)(CC(=O)OCc1ccccc1)C(=O)OCc1ccccc1)OCc1ccccc1	none (no result: tim10-1 inh, NALP1 inh, SKKanGAS inh, tim23-1 inh, TIM10 inh)
O=C(/C=C/c1cccc(F)c1)Nc1ccc(S(=O)(=O)N2CCOCC2)cc1	TIM10 inh 68 (no result: NALP1 inh, SKKanGAS inh) | tim10 confirm 45
O=C(COC(=O)COc1ccccc1)Nc1ncc([N+](=O)[O-])s1	none (no result: NALP1 inh, SKKanGAS inh)
CCOCCCNC(=O)C(c1ccc(C)cc1)N1CCOCC1 (stereo unspecified)	none
CN1c2ccccc2Oc2nnc(Cl)cc21	TIM10 inh 48 | tim10 confirm 50
O=C(COC(=O)c1ccc([N+](=O)[O-])s1)Nc1ccccc1	TIM10 inh 46 | tim10 confirm inactive
CC(C)N(Cc1ccccc1)C(=S)NC(=O)C1(C)CC1(Cl)Cl (stereo unspecified)	TIM10 inh 41 | tim10 confirm 33
COc1ccc(-c2cn3cc(C)ccc3n2)cc1F	TIM10 inh 61 | tim10 confirm 57
CC(C)(O)c1[nH]c2cc(C(F)(F)F)ccc2c1C(C)(C)O	TIM10 inh 67.3 | tim10 confirm inactive
N/C(=N/O)c1nc(N2CCCC2)nc(N(c2ccccc2)c2ccccc2)n1	TIM10 inh 53 | tim10 confirm 36
Cc1cccc(-c2nc(=S)c3c(o2)CCCC3)c1	TIM10 inh 44 (no result: PfHsp90 set2) | tim10 confirm 33
O=C(Nc1nnc(C2=COCCO2)o1)c1ccc(F)cc1	none
Cc1cc(C)cc(C(=O)OCC(=O)NC(=O)NC2CCCC2)c1	TIM10 inh 96 (no result: NALP1 inh, SKKanGAS inh) | tim10 confirm inactive
O=C(CCC(=O)Nc1nnc(C2CCCCC2)s1)NCc1ccccc1	TIM10 inh 55 | tim10 confirm inactive
COc1cccc(NC(=O)CSc2nnnn2C2CCCC2)c1	none
Cc1ccc(C)c(N2C(=O)CC(Cc3ccc(Cl)cc3)C2=O)c1 (stereo unspecified)	none
NNc1ccc(S(=O)(=O)N2CCCCC2)cn1	none (no result: NALP1 inh, SKKanGAS inh)
CCOCCCNC(=O)Cn1cnc2c(cnn2-c2ccc(OC)cc2)c1=O	TIM10 inh 50 | tim10 confirm inactive
C=CCn1c(Cc2cccs2)nnc1SCC(=O)Nc1ccc(OC)cc1	none (no result: PfHsp90 set2)
CC(C)c1ccc(C(O)Cc2nc3ccccc3n2C)cc1 (stereo unspecified)	TIM10 inh 43 (no result: NALP1 inh) | tim10 confirm inactive
COC(=O)c1cccc(NC(=S)Nc2ccc(Cl)c(Cl)c2)c1	TIM10 inh 57 | tim10 confirm 34
N/C(=N\OC(=O)Oc1ccccc1)c1ccc([N+](=O)[O-])cc1	none
Cn1nnnc1SC(C(=O)Nc1ccc(F)cc1)c1ccccc1 (stereo unspecified)	none
Cc1ccc(-c2noc(-c3ccccc3F)n2)cc1	none
O=C1c2cccnc2C(=O)N1Cc1ccc(S(=O)(=O)N2CCN(c3ccccc3)CC2)cc1	none
Cc1ccc(/C=N/n2c(-c3cccc(Cl)c3)n[nH]c2=S)o1	TIM10 inh 41.9 (no result: PfHsp90 set2) | tim10 confirm inactive
N=C1N(/N=C/c2ccccc2)C(=Nc2ccccc2)C(=S)N1c1ccccc1	TIM10 inh 57 | tim10 confirm 35
Nc1nnc(Sc2ccc(Cl)cc2[N+](=O)[O-])s1	none
CCNc1ccc(Br)cc(C(=O)/C=C/c2ccccc2Cl)c1=O	TIM10 inh 45.5 (no result: PfHsp90 set2, NALP1 inh) | tim10 confirm inactive
Cc1cccc(CCNC(=O)c2oc3c(C)c(C)ccc3c2C)n1	none
CCOc1cc(CNC(=O)CCCn2c(=O)c3cccn3c3cccnc32)cc(OCC)c1OCC	none
COc1ccc(-c2ccc(NS(=O)(=O)c3cc([N+](=O)[O-])ccc3C)cc2)nn1	none
COc1ccc(S(=O)(=O)n2nc(OC(=O)c3ccccc3Br)cc2N)cc1	TIM10 inh 50.0 | tim10 confirm inactive
O=c1c(Cl)c(N/N=C/c2ccc(Br)cc2)cnn1-c1ccccc1	TIM10 inh 40.3 | tim10 confirm inactive
CCc1nnc(NC(=O)c2ccc(S(=O)(=O)N(C)Cc3ccccc3)cc2)o1	SKKanGAS inh inconclusive
Cc1ccn2c(C(=O)NN=C3CCCCCCC3)c(C)nc2c1	none
N#Cc1c2c(c(-c3ccccc3Cl)[nH]c1=S)CCCC2	none (no result: PfHsp90 set2, tim10-1 inh, SKKanGAS inh, tim23-1 inh, TIM10 inh)
C=C1[C@@H](O)[C@@H]2O[C@]3(CC[C@H](/C=C/[C@@H](C)[C@@H]4CC(C)=CC5(O[C@H](C[C@@](C)(O)C(=O)OC)CC[C@H]5O)O4)O3)CC[C@H]2O[C@@H]1[C@@H](O)C[C@H](C)[C@H]1OC2(CCCCO2)CC[C@H]1C (stereo partly specified)	none (no result: PfHsp90 set2, NALP1 inh, SKKanGAS inh)
COc1ccccc1C(=O)NCCC(=O)NNC(=O)c1ccccc1O	TIM10 inh 96 (no result: NALP1 inh) | tim10 confirm inactive
Cc1cc2occ(CC(=O)NC3=NCCS3)c2cc1C(C)C	SKKanGAS inh 65.4, TIM10 inh 40.1 | tim10 confirm 36.7
Cc1ccc(NC(=S)NNC(=S)Nc2cccc(C(F)(F)F)c2)cc1	SKKanGAS inh 88, TIM10 inh 53 (no result: NALP1 inh) | tim10 confirm 48
Cc1nn(CC(=O)N(C)Cc2ccccc2)c(=O)c2cccn12	none
COc1ccc2cc3cc(C(=O)N4CCN(C5CCCCC5)CC4)oc3nc2c1	TIM10 inh 63.8 | tim10 confirm 46.0
COC(=O)C1=C(C)N(c2ccccc2)C(=S)NC1c1ccccc1C(F)(F)F (stereo unspecified)	TIM10 inh 49.9 | tim10 confirm inactive
O=C(CCC1CCCCC1)Nc1ccc(C(=O)c2ccncc2)cc1	TIM10 inh 43.0 | tim10 confirm 39.2
Cc1ccc2nc(N/N=C/c3ccco3)cc(C)c2c1	none
CCCCOc1c(Br)cc(/C=C2\N=C(C)OC2=O)cc1OCC	TIM10 inh 49 | tim10 confirm inactive
